We go through 15 compounds from PubChem BioAssay (EPA / NIEHS).

Each structure is given as a SMILES string. Results filed as inconclusive are left out. Activity calls are given as the source filed them. How the source made its calls: active means hit-call score of the fitted dose curve at least 0.9, where 1 is the maximum; inconclusive means response in the unintended direction; inactive means score below 0.9.

rat CYP2C13, Cyp2c13 (gene 171521), sequence (P20814 whole entry, looked up): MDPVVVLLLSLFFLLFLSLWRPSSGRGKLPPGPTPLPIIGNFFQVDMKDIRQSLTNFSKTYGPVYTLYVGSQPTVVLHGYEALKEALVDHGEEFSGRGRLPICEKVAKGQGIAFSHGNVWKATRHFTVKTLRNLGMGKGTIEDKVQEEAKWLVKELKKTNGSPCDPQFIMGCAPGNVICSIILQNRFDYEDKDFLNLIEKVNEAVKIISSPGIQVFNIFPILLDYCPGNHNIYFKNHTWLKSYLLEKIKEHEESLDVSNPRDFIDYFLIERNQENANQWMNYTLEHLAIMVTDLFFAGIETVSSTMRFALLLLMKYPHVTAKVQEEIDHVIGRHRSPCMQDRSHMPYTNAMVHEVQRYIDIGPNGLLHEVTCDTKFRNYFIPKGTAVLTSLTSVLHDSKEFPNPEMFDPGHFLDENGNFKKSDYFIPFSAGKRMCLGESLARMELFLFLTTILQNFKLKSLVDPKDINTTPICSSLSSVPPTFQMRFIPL

The target of the experiment is rat CYP2C13, Cyp2c13 (gene 171521) (UniProt P20814). Description: NVS_ADME_rCYP2C13: NovaScreen (NVS) CYP450-related Enzyme Activity (ADME) Assay for rat CYP2C13 (AID 2283121). As for the experimental part:
NVS_ADME_rCYP2C13 is a biochemical, single-readout assay that uses extracted gene-proteins in a cell-free assay. Measurements were taken 0.75 hour after chemical dosing in a 96-well plate.NVS_ADME_rCYP2C13 is one of one assay component(s) measured or calculated from the NVS_ADME_rCYP2C13 assay. It is designed to make measurements of enzyme activity, a form of enzyme reporter, as detected with fluorescence intensity signals by Fluorescence technology.Data from the assay component NVS_ADME_rCYP2C13 was analyzed into 1 assay endpoint. This assay endpoint, NVS_ADME_rCYP2C13, was analyzed in the positive analysis fitting direction relative to Acetonitrile as the negative control and baseline of activity. Using a type of enzyme reporter, loss-of-signal activity can be used to understand changes in the enzymatic activity as they relate to the gene Cyp2c13. Furthermore, this assay endpoint can be referred to as a primary readout, because this assay has produced multiple assay endpoints where this one serves a enzymatic activity function. To generalize the intended target to other relatable targets, this assay endpoint is annotated to the cyp intended target family, where the subfamily is xenobiotic metabolism.
Binding assays used specific radioligands (tritiated, iodinated) with non-radioactive competitive displacement ligands in agonist or antagonist protocols (as indicated) and various reference compounds and inhibitors to titrate specific binding to receptors and transporters. Most enzyme assays (CYPs, kinases, phosphatases, proteases, HDACs) used recombinant protein and specific substrates (fluorescence mostly, some colorimetric and radioactive) and inhibitors, followed by a biochemical separation of substrate and product. All assays for the biochemical HTS were initially run in duplicate at a single concentration (10 uM for CYP450 assays and 25 uM for all others). […] Each assay was run with positive and negative controls, and concurrent controls on every plate. The follow-up (secondary) screen tested active chemical-pairs in concentration series, as well as a few additional assays not tested in the primary screen, some selected negative inactives, and several cases re-run in the concentration series for confirmatory purposes.
In the case of `CCOP(=S)(OCC)Oc1ccc([N+](=O)[O-])cc1`, the AC50 (as a rule, the concentration giving half of the maximal activity seen) is 10 µM (active).
The same measure, in the same setting: the result for `CSc1nc(NC(C)C)nc(NC(C)C)n1` reads 7.91 µM (active); that for `CC[C@H](C)[C@H]1O[C@]2(C=C[C@@H]1C)C[C@@H]1C[C@@H](C/C=C(\C)[C@@H](O[C@H]3C[C@H](OC)[C@@H](O[C@H]4C[C@H](OC)[C@@H](NC)[C@H](C)O4)[C@H](C)O3)[C@@H](C)/C=C/C=C3\CO[C@@H]4[C@H](O)C(C)=C[C@@H](C(=O)O1)[C@]34O)O2`, 6.31 µM (active).
`CC(C1CC1)C(O)(Cn1cncn1)c1ccc(Cl)cc1` (stereo not given): the AC50 was 0.0755 µM (active).
On the same count and under the same terms, the result for `CCC(=O)Nc1ccc(Cl)c(Cl)c1` reads 5.42 µM (active); that for `CCCSP(=O)(OCC)Oc1ccc(Br)cc1Cl` (stereo not given), 9.49 µM (active).
Still for that read-out and setting: as for `CC(C)=CC1C(C(=O)OCN2C(=O)C3=C(CCCC3)C2=O)C1(C)C` (stereo not given), the figure is 8.97 µM (active).
Same read-out and setting: the result for `COc1cccc(C(=O)NN(C(=O)c2cc(C)cc(C)c2)C(C)(C)C)c1C` reads 2.64 µM (active).
Take `CC(=NC#N)N(C)Cc1ccc(Cl)nc1`: the result was inactive.
As for `C=C(C)[C@H]1Cc2c(ccc3c2O[C@@H]2COc4cc(OC)c(OC)cc4[C@@H]2C3=O)O1`, the AC50 is 2.26 µM (active).
`CCCOCC(=Nc1ccc(Cl)cc1C(F)(F)F)n1ccnc1`: the AC50 is 0.966 µM (active).
Consider `CCOC(=O)CC(SP(=O)(OC)OC)C(=O)OCC` (stereo not given), for which the compound was classed as inactive.
Turning to `FC(F)C(F)(F)OCC(Cn1cncn1)c1ccc(Cl)cc1Cl` (stereo not given), the AC50 is 0.257 µM (active).
Same read-out and setting: as for `CC1(C(=O)Nc2ccc(O)c(Cl)c2Cl)CCCCC1`, the figure is 1.37 µM (active); as for `C[Si](Cn1cncn1)(c1ccc(F)cc1)c1ccc(F)cc1`, 0.173 µM (active).
